Compounds without any hit were thinned out: in the full panel of roughly 79,000, 15% have a hit. Unmarked numbers belong to inactive results. Calls of active or inactive are those of the source. Cut-off read from the data, not from the text of the source: active = growth inhibition above about 70%; inactive = the rest.
Key:
[1] = NCI Yeast Anticancer Drug Screen. Data for the rad50 strain (AID 155);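 note: 0% = growth of vehicle-only cultures of the same strain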; settings: S. cerevisiae rad50 strain growth inhibition; at 50.0 µM; hits give high values
Outline: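 Genetically altered yeast (DNA repair pathway); compound treatment; growth inhibition vs vehicle ctrl.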

[2] = NCI Yeast Anticancer Drug Screen. Data for the mec2-1 strain (AID 157); settings: S. cerevisiae mec2-1 strain, at 50.0 µM, hits give high values
Outline: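 Yeast mec2-1 mutant treated with compound. Readout: growth inhibition vs vehicle controls.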

[3] = NCI Yeast Anticancer Drug Screen. Data for the sgs1 mgt1 strain (AID 161);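 note: 0% = growth of cultures given vehicle only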; settings: S. cerevisiae sgs1 mgt1 strain, at 50.0 µM, hits give high values
Outline: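 Read-out: growth inhibition vs vehicle controls. Cells: mutant yeast strain deficient in DNA damage repair.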

[4] = NCI Yeast Anticancer Drug Screen. Data for the cln2 rad14 strain (AID 165);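 note: 0% = growth equal to vehicle treated cultures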; settings: S. cerevisiae cln2 rad14 strain, at 50.0 µM, hits give high values
Outline: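 cln2 rad14 yeast strain; compound exposure; growth inhibition read vs vehicle controls.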

[5] = NCI Yeast Anticancer Drug Screen. Data for the bub3 strain (AID 167); settings: S. cerevisiae bub3 mutant strain, at 50.0 µM, hits give high values
Outline: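 Yeast carrying a defined mutation is treated with each compound, and growth is compared with that of vehicle-exposed cells to give inhibition.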

[6] = NCI Yeast Anticancer Drug Screen. Data for the mlh1 rad18 strain (AID 175); settings: S. cerevisiae mlh1 rad18 strain growth inhibition; at 50.0 µM; hits give high values
Outline: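 Yeast w/ defined DNA-repair lesions; compound exposure; growth vs vehicle controls → % inhibition.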

O=[N+]([O-])c1ccc(Nc2ccccc2)c([N+](=O)[O-])c1
growth inhibition [1]: 2.4% | growth inhibition [2]: -12.8% | growth inhibition [3]: -1.4% | growth inhibition [4]: -32.2% | growth inhibition [5]: -7.05% | growth inhibition [6]: 8.5%

N#C/C(=C/c1cccc2ccccc12)C(N)=O
growth inhibition [1]: 21.6% | growth inhibition [2]: 32.9% | growth inhibition [3]: 28.4% | growth inhibition [4]: 6.2% | growth inhibition [5]: 28.6% | growth inhibition [6]: 26.1%

CCOC(=O)C1(C(=O)OCC)OC(=O)NC2=C1CCCC2
growth inhibition [1]: -13.3% | growth inhibition [2]: -29.1% | growth inhibition [3]: -8.6% | growth inhibition [4]: -15.7% | growth inhibition [5]: -1.95% | growth inhibition [6]: -23.9%

CC(=O)OC[C@H]1O[C@@H](O[C@H]2[C@H](OC(C)=O)C=CO[C@@H]2COC(C)=O)C(OC(C)=O)[C@H]2OC(C)(C)O[C@H]21 (stereo not given in full)
growth inhibition [1]: -9% | growth inhibition [2]: -14.8% | growth inhibition [3]: -18.9% | growth inhibition [4]: 3.5% | growth inhibition [5]: 7.05% | growth inhibition [6]: 4.95%

c1ccc(CNC2CC3CCC2C3)cc1 (stereo not given)
growth inhibition [1]: -17.6% | growth inhibition [2]: -5.5% | growth inhibition [3]: -10.8% | growth inhibition [4]: -5.15% | growth inhibition [5]: -16.4% | growth inhibition [6]: -1.3%

Oc1ccccc1CN1CCOCC1
growth inhibition [1]: 22.4% | growth inhibition [2]: 9.3% | growth inhibition [3]: 26.9% | growth inhibition [4]: 13.8% | growth inhibition [5]: -7.2% | growth inhibition [6]: 28.5%

COc1cc(C)c(O)c(C)c1C
growth inhibition [1]: -1.9% | growth inhibition [2]: -4.1% | growth inhibition [3]: -6.55% | growth inhibition [4]: -30.3% | growth inhibition [5]: -13.1% | growth inhibition [6]: 8.35%

CC(NC(=O)CNC(=O)CN)C(N)=O (stereo not given)
growth inhibition [1]: -23.9% | growth inhibition [2]: -0.65% | growth inhibition [3]: -17.1% | growth inhibition [4]: 5.9% | growth inhibition [5]: 8.25% | growth inhibition [6]: -17.2%

C/C=C\C(=O)OC1CCC(C2CCCCC2)CC1 (stereo not given)
growth inhibition [1]: 25.3% | growth inhibition [2]: 9.3% | growth inhibition [3]: 14.8% | growth inhibition [4]: 1.25% | growth inhibition [5]: 56.6% | growth inhibition [6]: -2.15%

CCCCOC(=O)c1ccccc1OC
growth inhibition [1]: -16.1% | growth inhibition [2]: 7.2% | growth inhibition [3]: -2.3% | growth inhibition [4]: 16.9% | growth inhibition [5]: 12.1% | growth inhibition [6]: -6.9%

CCCCN(CCCC)c1ccc(S(=O)(=O)c2ccc(N(CCCC)CCCC)cc2)cc1
growth inhibition [1]: 19.1% | growth inhibition [2]: 4.95% | growth inhibition [3]: 9.4% | growth inhibition [4]: 30.4% | growth inhibition [5]: -2.35% | growth inhibition [6]: 18.6%

CN(C)/C=C/c1ccnc2c1C(=O)c1ccccc1C2=O
growth inhibition [1]: 83.7% (active) | growth inhibition [2]: 90.5% (active) | growth inhibition [3]: 73.3% (active) | growth inhibition [4]: 67.8% | growth inhibition [5]: 75.5% (active) | growth inhibition [6]: 92.7% (active)

CC(c1ccccc1)C(O)S(=O)(=O)O (stereo not given)
growth inhibition [1]: 6.95% | growth inhibition [2]: 3.7% | growth inhibition [3]: 7.35% | growth inhibition [4]: -5.05% | growth inhibition [5]: 17.3% | growth inhibition [6]: -0.35%

C=CCO[Si](C=C)(OCC=C)OCC=C
growth inhibition [1]: 31.8% | growth inhibition [2]: -10.9% | growth inhibition [3]: -5.35% | growth inhibition [4]: 10.7% | growth inhibition [5]: 9.6% | growth inhibition [6]: -3.95%

COc1cc(C2c3cc4c(cc3[C@@H](Nc3ccc(C#N)cc3)C3COC(=O)[C@H]23)OCO4)cc(OC)c1O (stereo not given in full)
growth inhibition [1]: 87.5% (active) | growth inhibition [2]: 89.7% (active) | growth inhibition [3]: 89.5% (active) | growth inhibition [4]: 85.5% (active) | growth inhibition [5]: 89% (active) | growth inhibition [6]: 88.3% (active)

CC(C)(C)NC(=O)Oc1ccc(Br)cc1Br
growth inhibition [1]: -1.5% | growth inhibition [2]: 14.4% | growth inhibition [3]: 18.6% | growth inhibition [4]: -14.2% | growth inhibition [5]: 9.75% | growth inhibition [6]: 21.2%

Cc1cc(N(CCC#N)CCC#N)ccc1/C=C\C(=O)Nc1ccccc1
growth inhibition [1]: 19.3% | growth inhibition [2]: 16.3% | growth inhibition [3]: -10.8% | growth inhibition [4]: 10.2% | growth inhibition [5]: 36.7% | growth inhibition [6]: 4.55%

S=C(SNC1CCCCC1)SNC1CCCCC1
growth inhibition [1]: -65.5% | growth inhibition [2]: -14.2% | growth inhibition [3]: 4.25% | growth inhibition [4]: -13.4% | growth inhibition [5]: 9.35% | growth inhibition [6]: 6.25%

CCCCCCCCC(=O)O (tested in a mixture with another compound)
growth inhibition [1]: 2.3% | growth inhibition [2]: 6.75% | growth inhibition [3]: 9.95% | growth inhibition [4]: 12.7% | growth inhibition [5]: 2.85% | growth inhibition [6]: 29.1%

N#Cc1[nH]nc2nc[nH]c(=O)c12
growth inhibition [1]: -16.3% | growth inhibition [2]: -14.8% | growth inhibition [3]: -10.8% | growth inhibition [4]: -9.95% | growth inhibition [5]: 3.9% | growth inhibition [6]: 4.85%

CC(=O)NNc1nc(C)c(C(/C=C/c2ccc([N+](=O)[O-])cc2)=N/NC(N)=S)s1
growth inhibition [1]: -8.6% | growth inhibition [2]: -2.25% | growth inhibition [3]: -10% | growth inhibition [4]: -12.4% | growth inhibition [5]: -7.2% | growth inhibition [6]: 6.7%

CC1(C)OC(=O)C=C([O-])O1.CC1(C)OC(=O)C=C([O-])O1.O=c1c(O)c(-c2ccc([O-])cc2[O-])oc2cc(O)cc(O)c12.[Ti+4]
growth inhibition [1]: -45.6% | growth inhibition [2]: 9.05% | growth inhibition [3]: -29.4% | growth inhibition [4]: -7.85% | growth inhibition [5]: -4.55% | growth inhibition [6]: -16.2%

O=C(Nc1ccccc1)C(=O)Nc1ccccc1
growth inhibition [1]: 5.4% | growth inhibition [2]: -18.1% | growth inhibition [3]: -8.05% | growth inhibition [4]: -12.7% | growth inhibition [5]: -10.9% | growth inhibition [6]: -4.25%

O=C1OCC=C1COC1OC(CO)C(O)C(O)C1O (stereo not given)
growth inhibition [1]: -6.35% | growth inhibition [2]: 3.55% | growth inhibition [3]: -12.8% | growth inhibition [4]: 5.05% | growth inhibition [5]: -11.9% | growth inhibition [6]: -41.7%

Oc1c(C(O)N2CCOCC2)cc(C(O)N2CCOCC2)c(O)c1O (stereo not given) (tested in a mixture with another compound)
growth inhibition [1]: -3.3% | growth inhibition [2]: -11.1% | growth inhibition [3]: -17% | growth inhibition [4]: -16.2% | growth inhibition [5]: -3.15% | growth inhibition [6]: 9.75%

C[CH2][Sn]([CH2]C)([N](c1ccccn1)c1ccccn1)[N](c1ccccn1)c1ccccn1
growth inhibition [1]: -1.75% | growth inhibition [2]: -2.25% | growth inhibition [3]: -26.2% | growth inhibition [4]: 4.3% | growth inhibition [5]: -0.6% | growth inhibition [6]: -25.1%

CC(C)(C)C1CCC(C(=O)O)CC1 (stereo not given)
growth inhibition [1]: 24.4% | growth inhibition [2]: -3.05% | growth inhibition [3]: 19.8% | growth inhibition [4]: 10.6% | growth inhibition [5]: 5.6% | growth inhibition [6]: 24.9%

Nc1nnc(-c2ccccc2)s1
growth inhibition [1]: -11.8% | growth inhibition [2]: 5.95% | growth inhibition [3]: 2.2% | growth inhibition [4]: 13.8% | growth inhibition [5]: 5.85% | growth inhibition [6]: 5.05%

O=C(O)c1ccccn1
growth inhibition [1]: -37.6% | growth inhibition [2]: -3% | growth inhibition [3]: 33.8% | growth inhibition [4]: -6.1% | growth inhibition [5]: -3.85% | growth inhibition [6]: 30%

NC1=C(O)C(=O)C(c2ccccc2)O1 (stereo not given)
growth inhibition [1]: -29.2% | growth inhibition [2]: -12.2% | growth inhibition [3]: -4.15% | growth inhibition [4]: -24.2% | growth inhibition [5]: -8.9% | growth inhibition [6]: 2.5%

CCCCN(CC)NC(=S)Nc1ccccc1
growth inhibition [1]: -9.25% | growth inhibition [2]: 9.7% | growth inhibition [3]: -3.3% | growth inhibition [4]: -18.4% | growth inhibition [5]: 17.9% | growth inhibition [6]: 5.6%

COc1cc(/C=C/C(=O)N[C@@H]2C(=O)N3[C@@H]2SC(C)(C)[C@@H]3C(=O)O)ccc1O
growth inhibition [1]: -7.45% | growth inhibition [2]: -11.2% | growth inhibition [3]: -7.9% | growth inhibition [4]: -1.55% | growth inhibition [5]: -15.2% | growth inhibition [6]: 6.65%

Nc1nn(CC(O)CO)c(=O)s1 (stereo not given)
growth inhibition [1]: 4.85% | growth inhibition [2]: 15.7% | growth inhibition [3]: 2.4% | growth inhibition [4]: 11.8% | growth inhibition [5]: 8.1% | growth inhibition [6]: 8%

CC(CNC(=O)c1ccccc1)(CNC(=O)c1ccccc1)[N+](=O)[O-]
growth inhibition [1]: 8.95% | growth inhibition [2]: 1.35% | growth inhibition [3]: -3.2% | growth inhibition [4]: 6.75% | growth inhibition [5]: 0.8% | growth inhibition [6]: 3.85%

CCC(=O)OCCCCC1CCCO1 (stereo not given)
growth inhibition [1]: 9.35% | growth inhibition [2]: 5.4% | growth inhibition [3]: 2.25% | growth inhibition [4]: 2.75% | growth inhibition [5]: 12.3% | growth inhibition [6]: 4.4%

C/C(=N\N=Nc1ccc(N(C)C)cc1)c1ccccc1
growth inhibition [1]: 1.6% | growth inhibition [2]: -3.3% | growth inhibition [3]: -5.25% | growth inhibition [4]: 15.9% | growth inhibition [5]: 29.2% | growth inhibition [6]: 9.1%

CCOC(=O)CSc1[nH]c2nc(C)nc(Cl)c2c1C#N
growth inhibition [1]: -20.7% | growth inhibition [2]: 8.3% | growth inhibition [3]: -5.2% | growth inhibition [4]: -6.65% | growth inhibition [5]: -3.45% | growth inhibition [6]: 16.6%

CCC(=O)OC1(C(=O)OC)CCN(C)CC1
growth inhibition [1]: 9.5% | growth inhibition [2]: 2.95% | growth inhibition [3]: -0.9% | growth inhibition [4]: 15.2% | growth inhibition [5]: 17.8% | growth inhibition [6]: 10.4%

C[C@@H]1CC[C@@]2(C)C(C(=O)O)=CCCC2[C@@]1(C)CC(=O)c1ccoc1 (stereo not given in full)
growth inhibition [1]: -11.9% | growth inhibition [2]: -8.55% | growth inhibition [3]: -36.1% | growth inhibition [4]: -17.1% | growth inhibition [5]: -42.5% | growth inhibition [6]: -35.2%

CC1(C)C2CCC13CS(=O)(=O)N1O[C@]13C(=O)O2 (stereo not given in full)
growth inhibition [1]: 19.3% | growth inhibition [2]: 2.7% | growth inhibition [3]: 6.55% | growth inhibition [4]: 15.1% | growth inhibition [5]: -1.05% | growth inhibition [6]: 31.9%

— PubChem BioAssay (NCI)
